3 compounds from PubChem BioAssay (NCATS) can be followed below.

A short description of test [1]: Viability qHTS for spleen associated tyrosine kinase inhibitor (SYKi) naive MV4-11 cells (AID 1963823). Also: nearly all actives have a fitted effect of over 40% in size. The following applies: MV4-11 AML viability, CellTiter-Glo luminescence, 72 h; series mostly up to 45 µM. In a few lines:
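Compounds were dispensed acoustically onto plates, MV4-11 cells (SYKi-naive) added at 500 per well, and plates incubated 72 hr at 37 C. CellTiter-Glo was added and luminescence measured after 10 min.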
(In general: Quantitative high-throughput screening tests each substance at several concentrations.)

Test [2] in a line: Viability qHTS for spleen associated tyrosine kinase inhibitor (SYKi) drug resistant MV4-11 cells (AID 1963824). Also: nearly all actives have a fitted effect of over 35% in size. The following applies: SYKi-resistant MV4-11 viability, CellTiter-Glo, 72 h; series mostly up to 45 µM. In short, it runs like this:
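SYK inhibitor-resistant MV4-11 AML cells, 500 per well, added to predispensed compounds and incubated 72 hr at 37 C, 5% CO2. Viability measured by CellTiter-Glo luminescence after 10 min at room temperature.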

Records with an inconclusive call do not appear. The source made the active and inactive calls. Calls follow the shape of the dose curve; as a rule, active = well fitted cell-killing curve with a large enough effect; inconclusive = small, poorly fitted or top-dose-only effect, or effect the other way; inactive = no such curve, though single readings can be large or run the other way.
Potency is read from the fitted curve at half-maximal effect.

Consider `CC1CCC23COC(=O)C2=CC(O)CC3C1(C)CCC1=CC(O)OC1=O` (stereo unspecified), for which the Potency entry in test [1] and in test [2] was “inactive” throughout.

For `N=c1nc2n(cc1F)C1OC(CO)C(O)C1O2` (stereo unspecified), the Potency in test [1] was 1.64 µM (active); in test [2], 2.59 µM (active).

With `Cc1cc(C)nc(SCC(=O)Nc2ncc(Cc3cccc4ccccc34)s2)n1`, the results for the Potency in test [1] and in test [2] were 7.31 µM (active) and 10.3 µM (active), respectively.
